Inconclusive results are not listed. Calls of active or inactive are those of the source. Unless noted, calls follow the shape of the dose curve; as a rule, active = well fitted curve in the direction sought with a large enough effect in the repeat runs; inconclusive = weak or mixed curves; inactive = no such curve, though single readings can be large; an effect the other way counts as inactive or inconclusive.
Key:
[1] = qHTS assay for small molecule agonists of the p53 signaling pathway (AID 651631; calls by dose curve; also: nearly all actives have a fitted effect of over 15% in size)
Summary of the method: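 Readout was fluorescence from the LiveBLAzer FRET substrate, applied for 2 h at room temperature after 16 h compound exposure at 37 °C. Cells were the p53RE-bla HCT-116 line, with beta-lactamase driven by p53 response elements.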

[2] = qHTS assay for small molecules that induce genotoxicity in human embryonic kidney cells expressing luciferase-tagged ATAD5 (AID 651632); also: nearly all actives have a fitted effect of over 15% in size
Summary of the method: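 A rise in luciferase signal from ATAD5-tagged HEK293T cells marks genetic stress. Cells were exposed to compounds for 16 hr at 37C, 5% CO2, then luciferase was quantified after a 30 min room-temperature incubation with Amplite.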

[3] = qHTS assay for small molecule agonists of the p53 signaling pathway - cell viability (AID 651633; calls by dose curve; also: series mostly up to about 83 µM; nearly all actives have a fitted effect of over 30% in size)
Summary of the method: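 p53RE-bla cells were treated with compound for 16 hours at 37 C. Cytotoxicity was then measured as CellTiter-Glo luminescence after 30 min at room temperature.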

[4] = qHTS assay to test for compound auto fluorescence at 590 nm (red) in HepG2 cells (AID 720674)
Summary of the method: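 HepG2 cells, 2,000 per well in MEM with 10% FBS, attached overnight at 37 C, then got 23 nL compound or DMSO. After 1 hr at 37 C, 5% CO2, red fluorescence was read at 540/590 nm against Rose Bengal sodium as reference.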

[5] = qHTS assay to test for compound auto fluorescence at 590 nm (red) in HEK293 cells (AID 720679)
Summary of the method: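 Autofluorescence equivalency to Rose Bengal sodium, 540/590nm, in HEK293 cells exposed overnight to 23 nL compound per well.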

[6] = qHTS assay to test for compound auto fluorescence at 535 nm (green) in HEK293 cells (AID 720680)
[7] = qHTS assay to test for compound auto fluorescence at 460 nm (blue) in HEK293 cell free culture (AID 720681)
Summary of the method: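 Compounds were added to cell-free DMEM with 10% FBS and fluorescence read directly. The blue channel used 405 nm excitation and 460 nm emission, with triamterene as the reference fluorophore.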

[8] = qHTS assay to test for compound auto fluorescence at 535 nm (green) in HEK293 cell free culture (AID 720682)
Summary of the method: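 Compounds were pin-transferred into cell-free DMEM with 10% FBS, and green fluorescence was read at excitation 485 nm and emission 535 nm. Intensities were expressed as fluorescein-equivalent values.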

[9] = qHTS assay to test for compound auto fluorescence at 590 nm (red) in HEK293 cell free culture (AID 720683)
Summary of the method: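 Cell-free wells of DMEM with 10% FBS received compound, and intrinsic fluorescence was read at excitation/emission 540/590 nm. Values expressed as equivalence to Rose Bengal sodium.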

[10] = qHTS assay to test for compound auto fluorescence at 590 nm (red) in HepG2 cell free culture (AID 720684)
Summary of the method: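 Rose Bengal sodium served as the reference for red signal. Test compounds were dispensed into serum-containing MEM (10% FBS) without cells, and plates were read at 540/590 nm.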

[11] = qHTS assay to test for compound auto fluorescence at 460 nm (blue) in HepG2 cell free culture (AID 720685)
Summary of the method: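 Cell-free plates of MEM plus 10% FBS received 23 nL compound or DMSO vehicle; blue-channel (405/460 nm) intensity scored against triamterene as reference fluorophore.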

[12] = qHTS assay to test for compound auto fluorescence at 535 nm (green) in HepG2 cell free culture (AID 720686)
[13] = qHTS assay to test for compound auto fluorescence at 460 nm (blue) in HepG2 cells (AID 720687)
Summary of the method: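 HepG2 cells in MEM with 10% FBS, attached overnight at 37 C, were exposed to compound or DMSO for 1 hr at 37 C, 5% CO2. Blue fluorescence was read at 405/460 nm, with triamterene as reference fluorophore.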

[14] = biological target: Glucocorticoid receptor (Homo sapiens) (UniProt P04150); experiment: qHTS assay to identify small molecule antagonists of the glucocorticoid receptor (GR) signaling pathway (AID 720692; active = well fitted inhibition curve with a large enough effect in the signal ratio in the repeat runs, not every such curve was filed as active; the % refers to the signal ratio)
Summary of the method: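 Inhibition of dexamethasone-driven (5 nM final) beta-lactamase expression was measured in GRE-reporter HeLa cells over 18 h at 37C. Fluorescence was read after 2 h with the B/G FRET substrate at room temperature.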

[15] = qHTS assay for small molecule disruptors of the mitochondrial membrane potential - cell viability (AID 720634; calls by dose curve;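 also: human HepG2 liver cancer cells; series mostly up to about 83 µM; nearly all actives have a fitted effect of over 20% in size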)
Summary of the method: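 Cytotoxicity was quantified from ATP content by CellTiter-Glo luminescence in the same wells as the MMP dye read-out. HepG2 (2,000 cells/well) were plated overnight and exposed to compounds for 1 hr at 37 C.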

[16] = qHTS assay for small molecule disruptors of the mitochondrial membrane potential (AID 720635)
Summary of the method: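 HepG2 cells exposed to compound 1 hr at 37C, then Mito-MPS dye 30 min. Ratio read of aggregate (540/590 nm) versus monomer (490/535 nm) fluorescence.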

[17] = qHTS assay to test for compound auto fluorescence at 460 nm (blue) in HEK293 cells (AID 720678)
Summary of the method: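 Auto fluorescence in the blue band was quantified as triamterene equivalency. HEK293 cells were seeded at 2,000/well, dosed after a 4-5 hr attachment, and kept overnight at 37C before the 405/460 nm reading.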

[18] = qHTS assay to test for compound auto fluorescence at 535 nm (green) in HepG2 cells (AID 720675)
[19] = biological target: Glucocorticoid receptor (Homo sapiens) (UniProt P04150); experiment: qHTS assay to identify small molecule agonists of the glucocorticoid receptor (GR) signaling pathway (AID 720691; active = well fitted activation curve with a large enough effect in the signal ratio in the repeat runs, not every such curve was filed as active; the % refers to the signal ratio)
Summary of the method: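 Agonist-mode qHTS in HeLa cells stably expressing a glucocorticoid-response-element beta-lactamase reporter. Fluorescence intensity read with FRET substrate (2 h, room temperature) after 18 h compound treatment at 37 C.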

Measured: Potency

Chain of Glucocorticoid receptor (Homo sapiens) (P04150 whole entry, looked up): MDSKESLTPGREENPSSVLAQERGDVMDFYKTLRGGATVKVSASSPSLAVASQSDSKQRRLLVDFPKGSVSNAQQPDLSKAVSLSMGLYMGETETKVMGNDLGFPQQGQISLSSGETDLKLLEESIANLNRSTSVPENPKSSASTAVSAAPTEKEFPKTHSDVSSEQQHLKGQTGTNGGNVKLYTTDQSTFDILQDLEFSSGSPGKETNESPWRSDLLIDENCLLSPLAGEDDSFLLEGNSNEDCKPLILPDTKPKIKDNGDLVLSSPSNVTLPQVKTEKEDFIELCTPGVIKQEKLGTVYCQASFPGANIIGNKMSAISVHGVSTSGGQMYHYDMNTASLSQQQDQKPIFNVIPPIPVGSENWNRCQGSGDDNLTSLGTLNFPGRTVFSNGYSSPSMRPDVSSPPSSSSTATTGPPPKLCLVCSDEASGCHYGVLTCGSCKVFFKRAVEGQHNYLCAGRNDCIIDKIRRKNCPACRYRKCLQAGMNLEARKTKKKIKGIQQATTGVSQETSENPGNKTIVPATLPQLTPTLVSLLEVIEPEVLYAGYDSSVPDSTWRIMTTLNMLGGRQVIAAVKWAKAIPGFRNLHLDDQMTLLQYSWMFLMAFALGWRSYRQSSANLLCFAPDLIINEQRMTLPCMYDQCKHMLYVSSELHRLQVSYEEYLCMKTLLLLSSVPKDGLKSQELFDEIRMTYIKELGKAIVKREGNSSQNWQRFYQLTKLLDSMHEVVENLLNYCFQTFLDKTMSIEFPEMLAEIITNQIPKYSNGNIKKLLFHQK

CC(C)C1CCC(O)CC1 (stereo not given)
not listed: [15] | [16] | [17] | [18] | [19]
inactive: all other assays above

CCCCS(=O)(=O)N[C@@H](Cc1ccc(OCCCCC2CCNCC2)cc1)C(=O)O
not listed: [9] | [13] | [14] | [18] | [19]
inactive: all other assays above

NC(=O)N1c2ccccc2CC(=O)c2ccccc21
not listed: [4] | [9] | [14] | [18] | [19]
inactive: all other assays above

CC(C)(CCC(=O)O)C(=O)O
not listed: [17]
inactive: all other assays above

CCCCOCCOC(=O)COc1cc(Cl)c(Cl)cc1Cl
not listed: [6] | [7] | [16] | [17]
inactive: all other assays above

O=S(=O)(O)c1cccc2c(S(=O)(=O)O)cccc12
not listed: [6] | [7] | [9] | [16]
inactive: all other assays above

Cc1ccc(C(=O)Nc2ccc(S(=O)(=O)O)c3cc(S(=O)(=O)O)cc(S(=O)(=O)O)c23)cc1NC(=O)c1cccc(NC(=O)Nc2cccc(C(=O)Nc3cc(C(=O)Nc4ccc(S(=O)(=O)O)c5cc(S(=O)(=O)O)cc(S(=O)(=O)O)c45)ccc3C)c2)c1
not listed: [16]
inactive: all other assays above

CCCC(C)C(=O)OCC (stereo not given)
not listed: [9] | [18]
inactive: all other assays above

Source: PubChem BioAssay (Tox21)
